Lamin A splicing: LMNA splicing modulation. 200,000 compounds, 0.01% hits. HeLa LMNA splicing GFP/RFP minigene ratio, 48 h. Potency, µM (doses to about 46.1 µM), usual class: inhibitors; active = well fitted inhibition curve with a large enough effect in the signal ratio, with a control signal flat, not every such curve was filed as active; inconclusive = small, poorly fitted or top-dose-only effect, or effect the other way, or a change in a side signal; the % refers to the signal ratio
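Read-out is the ratio of GFP to DsRed2 object intensity, acquired by 488 nm laser-scanning cytometry on HeLa lamin A-EGFP minigene reporter cells. Compound incubation 48 hrs at 37 °C in Opti-MEM with 2% FBS; DMSO 0.5% final.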
ALDH1A1 inh: ALDH1A1 (human) enzyme inhibition; P00352; Purified ALDH1A1, NADH fluorescence, propionaldehyde substrate; Potency, µM (titrated, usually from 75.3 µM), most hits filed as inhibitors; 220,000 compounds, 7.3% hits; AID 1030
Target sequence (P00352 whole entry, looked up): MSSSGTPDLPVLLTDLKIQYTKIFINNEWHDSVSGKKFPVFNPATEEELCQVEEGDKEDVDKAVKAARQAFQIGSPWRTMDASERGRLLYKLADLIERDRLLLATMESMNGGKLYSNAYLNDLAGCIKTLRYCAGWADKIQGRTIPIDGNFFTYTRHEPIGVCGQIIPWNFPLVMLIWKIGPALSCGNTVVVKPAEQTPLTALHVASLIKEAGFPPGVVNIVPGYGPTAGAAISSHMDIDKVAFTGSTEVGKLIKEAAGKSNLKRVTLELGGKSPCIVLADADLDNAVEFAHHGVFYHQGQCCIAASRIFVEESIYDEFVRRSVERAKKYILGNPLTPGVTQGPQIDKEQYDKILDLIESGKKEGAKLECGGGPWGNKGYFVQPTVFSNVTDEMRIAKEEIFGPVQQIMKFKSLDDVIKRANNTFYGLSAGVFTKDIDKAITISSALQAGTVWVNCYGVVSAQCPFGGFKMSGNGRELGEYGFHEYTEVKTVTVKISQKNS
HPGD inh: HPGD (human) dehydrogenase inhibition | P15428 | purified HPGD, NADH fluorescence kinetic, PGE2 substrate | Potency, µM, usual class: inhibitors | 150,000 compounds, 4.3% hits | AID 894
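20 nM HPGD preincubated 15 min at room temperature with compound in 50 mM Tris-HCl pH 8, 0.01% Tween 20. Started with 1 mM NAD+ and 30 uM prostaglandin E2; NADH fluorescence (360/450 nm) read 5 times over 30-s intervals, last minus first.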
IMPase inh: membrane-permeable compound that blocks inositol monophosphatase. P97697. CHO-M1 cells, IP1 accumulation, HTRF TR-FRET ratio. inhibition (IP1 accumulation), % at 46.1 µM. 120,000 tested, under 10 active; active = well fitted curve in the direction sought with a large enough effect in the signal ratio, not every such curve was filed as active; inconclusive = small, poorly fitted or top-dose-only effect, or a change in a side signal; inactive = no such curve, though single readings can be large or run the other way; the % refers to the signal ratio;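 also: cells stimulated with carbachol in lithium chloride buffer; higher means more IMPase inhibition seen as more IP1 and lower FRET ratio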
Target sequence (P97697 whole entry, looked up): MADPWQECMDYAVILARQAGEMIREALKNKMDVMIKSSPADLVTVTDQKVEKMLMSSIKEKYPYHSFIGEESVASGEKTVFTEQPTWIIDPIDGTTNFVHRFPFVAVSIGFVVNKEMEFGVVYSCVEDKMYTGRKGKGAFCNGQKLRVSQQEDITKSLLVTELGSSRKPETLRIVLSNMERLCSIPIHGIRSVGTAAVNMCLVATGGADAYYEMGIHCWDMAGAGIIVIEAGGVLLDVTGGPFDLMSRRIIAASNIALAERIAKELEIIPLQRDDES
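Elevated IP1 in lysates lowers TR-FRET signal (665/620 ratio and 620 channel reported). Cells were CHO-M1, given carbachol (50 uM as added) plus 50mM LiCl, pH 7.4, 30 min, 37C; compounds titrated up to 46 uM; AC50 by Hill equation.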
Luc counter: Kinase-Glo luciferase inhibition (counter-screen); Potency, µM (series often up to 38.3 µM), actives largely listed as inhibitors; Q27757; AID 1379; 200,000 compounds, 0.28% hits; Kinase-Glo luciferase, ATP luminescence, 8 min; active = well fitted inhibition curve with a large enough effect; inconclusive = small, poorly fitted or top-dose-only effect; also: nearly all actives have a fitted effect of over 60% in size
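Luminescence was the read-out, taken after 8-minute incubation at ambient temperature. Luciferase turned over luciferin with 10 uM ATP in imidazole pH 7.2 buffer containing KCl, MgCl2, Tween 20 and BSA.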
PNC assembly inh: perinucleolar compartment assembly inhibition | PC3M PTB-GFP, PNC prevalence imaging, 16 h; active compounds read low | activity change (PNC), negative = inhibition, % at 10 µM | 140,000 compounds, 3.1% hits | AID 2417;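 active = readout at or below -70, meaning at least 70% loss of cells showing the perinucleolar compartment, a nuclear body marking cancer cells; inconclusive = readout between -30 and a set limit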
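Compounds are pinned in duplicate onto adhered PC3M cells stably expressing GFP-tagged PTB and incubated 16 h at 37 C. Cells are then fixed, nuclei stained with Hoechst, and PNC-positive cells counted.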
Hits are given with their value; . = inactive; ? = inconclusive; / = no result given; ! = not active in a repeat; [ ] = dose if it differs, or a comment. Only some compounds are listed: those with a hit (about 10% of all), similar ones and a draw of the others. Unless noted, calls follow the shape of the dose curve; as a rule, active = well fitted inhibition curve with a large enough effect (not every such curve was filed as active); inconclusive = small, poorly fitted or top-dose-only effect, or another doubt; inactive = no such curve, though single readings can be large or run the other way.

SMILES	Lamin A splicing	ALDH1A1 inh	HPGD inh	IMPase inh	Luc counter	PNC assembly inh
CCCCC(=O)N(C)C	/	?	.	/	/	/
COc1cc(/C=C/C(=O)c2ccc(C)cc2)ccc1OCC#N	?	13µM	.	/	.	?
O=C(Nc1nccs1)c1nc(-c2ccccc2)n(-c2ccccc2)n1	.	.	.	.	.	.
O=C(CN1CCN(c2ccccc2)CC1)N1CCc2[nH]c3ccccc3c2C1	.	.	.	.	.	.
O=C(O)CNc1ccc(C(=O)O)cc1	/	.[13.5 µM]	.	/	.[7.66 µM]	/
CCC(=O)/C=C1\Sc2ccc(OC)cc2N1CCO	.	.	.	.	.	?
CC1(C)[C@@H]2CC[C@@](C)(C2)[C@H]1OC(=O)c1ccccc1C(=O)O	/	.[13.5 µM]	.	/	.[7.66 µM]	/
CCOC(=O)C1CCCN(C2CC(=O)N(c3ccc(C)c(C)c3)C2=O)C1 (centres undefined)	.	10µM	.	.	.	?
COc1ccc(CNC(=O)CC(c2ccc(OC)cc2)N2Cc3ccccc3C2=O)cc1 (centres undefined)	.	/	/	/	/	/
Cn1cc(S(=O)(=O)N2CCCCCC2)cc1C(=O)NCc1ccccc1Cl	.	/	/	/	/	/
N=c1ccn2c(n1)O[C@H]1[C@@H](OP(=O)(O)O)[C@H](CO)O[C@H]12	/	.[13.5 µM]	.	/	.[7.66 µM]	/
CCN1CCN(CC(=O)c2cc(Cl)ccc2Cl)CC1	?	14.1µM	/	/	.	/
Cc1cccc(-c2noc(-c3ccccc3C(=O)NCC3CCCO3)n2)c1 (centres undefined)	.	15.8µM	.	.	.	.
COc1ccc(NC2=C(C(C)=O)C(c3ccc(OC)cc3)C(C(C)=O)C(C)(O)C2)cc1 (centres undefined)	.	.	/	/	.	/
Cc1nn(-c2ccccc2)c(C)c1C(=O)OCC(=O)NC(=O)NC1CCCC1	.	.	/	?	/	?
c1ccc(CNc2ccnc(-c3cccnc3)n2)cc1	?	.	/	/	/	/
COc1ccccc1C(=O)O/N=C(/C)c1ccc(N2C(=O)C3CCCCC3C2=O)cc1 (centres undefined)	.	13µM	25µM	.	.	.
O=S(=O)(Nc1cccc(S(=O)(=O)N2CCCCCC2)c1)c1ccccc1	/	2µM	/	/	.	/
COc1ccc(Cc2nnc(N)s2)cc1	?	?	28.2µM	.	.	.
CN(C)S(=O)(=O)c1cc(NC(=O)CN2CCOCC2)ccc1Cl	?	.	/	/	.	/
COc1cc(OC)cc(-c2nc3ccccc3c(=O)n2OC(=O)c2ccccc2C)c1	?	.	.	.	.	.
CC(=O)c1cccc(NC(=O)c2cc3nc(-c4ccc(Br)cc4)cc(C(F)(F)F)n3n2)c1	.	/	/	/	/	/
O=C1C=CC2(OCCCO2)C(Br)=C1	/	.[13.5 µM]	/	/	/	/
CSc1nc(O)c(/C=C2\C=Nc3ccccc32)[nH]1	.	?	?	/	6.3µM	.
Cc1ccc(C(=O)CSC2=C(C#N)C(c3ccco3)C3=C(CC(C)(C)CC3=O)N2)cc1 (centres undefined)	?	13µM	.	.	.	.
SMILES	Lamin A splicing	ALDH1A1 inh	HPGD inh	IMPase inh	Luc counter	PNC assembly inh
Cc1ccc(OCC(=O)Nc2ccc(S(=O)(=O)Nc3cc(C)nc(C)n3)cc2)c(Br)c1	/	/	/	.	/	/
CCN(CC)C(=O)CN(c1ccc(C)cc1)S(=O)(=O)c1ccc(SC)cc1	.	14µM	.	.	.	.
COc1ccc(C2=C(C)C(=O)N(Cc3ccc(C(=O)NC(C)c4ccccc4)cc3)S2(=O)=O)cc1 (centres undefined)	.	/	/	/	/	/
COC(=O)c1sccc1NC(=O)CSc1ccc(Cl)cc1	.	.	.	.	.	.
Nc1nc(Cl)nc2c1ncn2[C@@H]1O[C@@H](COP(=O)(O)OP(=O)(O)OP(=O)(O)O)[C@@H](O)[C@H]1O	/	/	/	.	/	/
O=C1CCc2cc(OCCCCc3nnnn3C3CCCCC3)ccc2N1	?	25.1µM!	.	.	.	?
COc1ccc(NC(=O)CSc2nc3ccccc3c(=O)n2CCCN2CCCCC2)c(OC)c1	.	10µM	.	.	.	.
Cc1ccccc1N(CC(=O)NC1CCCC1)C(=O)C1(C)CC(=O)N=C2C=CC=CN21 (centres undefined)	.	?	?	/	.	-115.7
Nc1nc(SCc2ccccc2)[nH]c(=O)c1-c1ccccc1	.	14µM	.	.	.	.
CCCc1nn2c(=O)cc(COC(=O)c3ccco3)nc2s1	.	/	/	/	/	/
O=[N+]([O-])c1ccc(-c2csc(Nc3ccccc3)[n+]2Cc2ccccc2)cc1	?	31.6µM	.	.	.	.
O=C(CSc1nnnn1C1CCCC1)Nc1ccc2c(c1)OCO2	.	11µM	.	.	.	?
Cc1cc(C)cc(OC(=O)c2cc(-c3ccc(Cl)cc3)on2)c1	.	/	/	/	/	/
Cc1cc(C)nc(SCC(=O)Nc2ncc(Cc3ccc(Cl)c(Cl)c3)s2)n1	.	.	.	/	.	-113.4
CCCOc1ccc(N2C(=O)CC(N(CCc3ccc(OC)c(OC)c3)C(=S)Nc3ccccc3)C2=O)cc1 (centres undefined)	?	25.1µM	.	.	.	.
O=C(O)c1cnc(-c2ccccc2)nc1Sc1ccccc1Cl	.	.	14µM	.	.	.
Cc1nc(N2CCOCC2)c2nc(-c3ccccc3)n(CC(C)(C)CN(C)C)c2n1	/	?	?	/	.	/
Fc1cccc(Cl)c1CNn1cn[nH]c1=S	.	.	/	/	.	/
CN(CC1COc2ccccc2O1)C(=O)c1ccc(N(C)C)cc1 (centres undefined)	.	5.62µM	/	/	.	/
CCS(=O)(=O)N1CCC(C(=O)N2CCOCC2)CC1	.	.	.	.	.	?
CCN(CC)C(=O)c1cc(Cl)ccn1	/	32µM	/	/	.	/
Cc1cc(C)c2c(=O)n(CC(=O)N3CCC(Cc4ccccc4)CC3)sc2n1	.	7.08µM	4.47µM	.	.	.
Cc1ccc(C(=O)NC(=S)Nc2ccc(N3CCOCC3)cc2)cc1C	.	?	/	/	.	/
O=C1C2C3C=CC(CC3)C2C(=O)N1/N=C/c1ccco1 (centres undefined)	/	?	/	/	.	/
CC(Oc1ccc(Cl)cc1Cl)C(=O)Nc1ccc(N2CCN(C)CC2)cc1 (centres undefined)	.	.	.	.	.	.
SMILES	Lamin A splicing	ALDH1A1 inh	HPGD inh	IMPase inh	Luc counter	PNC assembly inh
CCc1ccccc1NC(=O)Cn1c(=O)n(CCCS(=O)(=O)C2CCCCC2)c(=O)c2ccccc21	/	/	/	.	/	/
O=C(O/N=C\c1ccc(N2CCOCC2)c([N+](=O)[O-])c1)c1ccccc1Cl	.	1.6µM	.	.	.	.
O=C(C1CC1)N1CCc2cc(S(=O)(=O)N3CCOCC3)ccc21	.[0.0737 µM]	.	.	.	.	.
CCCOc1ccc(N2C(=O)CC(N(Cc3ccc(OC)cc3)C(=S)Nc3ccccc3)C2=O)cc1 (centres undefined)	.	.	.	.	.	.
O=C(COc1ccccc1F)OCc1cc(=O)n2nc(C3CC3)sc2n1	.	/	/	/	/	/
c1nc2nc3c(c(N4CCOCC4)n2n1)CCCC3	?	.	.	.	.	-106.9
O=C1NCCCN1Cc1ccc(F)cc1Cl	.	4.47µM	.	.	.	.
Cc1ccc(C2=Nc3ccccc3NC(C)(c3ccc(C)o3)C2)o1 (centres undefined)	.	22µM	.	.	.	.
Cc1ccccc1CN1C(=O)c2ccccc2Sc2ccc(C(=O)NC(C)c3ccccc3)cc21 (centres undefined)	.	/	/	/	/	/

High-throughput results from PubChem.
